The supplement of paper PMC9446081
Out of some 39,000 compounds screened, about 220 (0.56%) showed activity. The sample as a whole holds a higher share of actives than the screen did. A number with no mark means an inactive call.

What follows are compounds tested on Escherichia coli K-12 BW25113 (assay: relative growth (OD600 normalised to plate interquartile mean) (fraction); higher = less growth inhibition, active = 0.2 or less). Details: 50 µM; LB; incubation time: overnight (16-24 h).
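Also: Wild-type cells incubated without shaking, value is the mean of two biological replicates.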

SMILES	relative growth
O=C(NO)c1cn(-c2cccc(C(=O)N3CCC4(CC3)C(=O)NCN4c3ccccc3)c2)nn1	0.0368 (active)
C[C@H]1CN([C@@H](C)CO)C(=O)c2cc(NC(=O)Cn3cnnn3)ccc2O[C@@H]1CN(C)Cc1ccncc1	1.02
C[C@@H]1CN([C@H](C)CO)C(=O)c2cccc(NS(=O)(=O)c3cn(C)cn3)c2O[C@@H]1CN(C)CC1CCCCC1	0.98
CCn1cc(C(=O)O)c(=O)c2cc(F)c(N3CCN(C)CC3)cc21.CS(=O)(=O)O	0.0455 (active)
CCCC[P+](CCCC)(CCCC)Cc1ccc(NC(=O)[C@H](Cc2ccc3ccccc3c2)N/C(=N/C2CCCCC2)NC2CCCCC2)cc1	0.0326 (active)
O=C(O)[C@H]1O[C@@H](Oc2c(-c3ccc(O)cc3)oc3cc(O)cc(O)c3c2=O)[C@H](O)[C@@H](O)[C@@H]1O	1.01
COC1=C(OC)C(=O)C(CCCCCCCCCCO)=C(C)C1=O	1.05
C[C@@H]1CN([C@@H](C)CO)C(=O)c2cccc(NC(=O)c3ccc(-c4nccs4)cc3)c2O[C@H]1CN(C)C(=O)Nc1cccc2ccccc12	0.886
CCN1CCN(C(=O)NC(C(=O)NC2C(=O)N3C(C(=O)O)=C(CSc4nnnn4C)CSC23)c2ccc(O)cc2)C(=O)C1=O (centres undefined)	0.046 (active)
C[C@H]1CC/C=C\[C@H]2O[C@@]34C=CCN(c5ccc6ccccc6c5)C(=O)[C@H]3N(CCO)C(=O)[C@@H]4[C@@H]2C(=O)O1	0.983
C[C@H](CO)N1C[C@H](C)[C@@H](CN(C)Cc2ccc3c(c2)OCO3)Oc2ccc(NC(=O)c3ccncc3)cc2CC1=O	1.01
CCNC(=O)C[C@@H]1CC[C@H]2[C@H](COc3ccc(NS(=O)(=O)c4ccccc4C)cc3C(=O)N2C)O1	0.981
C[C@H](NC(=O)[C@@H](Cc1ccc2ccccc2c1)NC(=O)[C@@H](C)N)C(=O)N[C@@H](Cc1c[nH]c2ccccc12)C(=O)N[C@H](Cc1ccccc1)C(=O)N[C@@H](CCCCN)C(N)=O	0.98
CN(C)[C@@H]1C(=O)[C@@H](C(N)=O)C(=O)[C@@]2(O)C(=O)[C@@H]3C(=O)c4c(O)c(NC(=O)CN5CCCC5)cc(F)c4C[C@H]3C[C@@H]12	0.0357 (active)
COc1ccc(S(=O)(=O)Nc2cccc3c2O[C@H](CN(C)S(=O)(=O)c2cn(C)cn2)[C@@H](C)CN([C@H](C)CO)C3=O)cc1	1.01
Nc1nc(/C(=C/CC(=O)O)C(=O)N[C@@H]2C(=O)N3C(C(=O)O)=CCS[C@H]23)cs1	1.01
C[C@H]1CCCCO[C@H](CN(C)Cc2ccncc2)[C@@H](C)CN([C@@H](C)CO)C(=O)c2cc(NC(=O)C3CCCCC3)ccc2O1	0.956
C[C@H](CO)N1C[C@H](C)[C@H](CN(C)C(=O)Nc2ccc(N3CCN(C)CC3)cc2)OCc2cnnn2CCCC1=O	0.983
CN1C(=O)c2cc(NC(=O)c3cccs3)ccc2OC[C@H]2O[C@H](CC(=O)NCC(F)(F)F)CC[C@H]21	1
CSC1=N[C@@]2(C)CCCC[C@@H]2c2c1ccc1ccccc21	1.01
COC1=C(N)C(=O)c2nc(-c3nc(C(=O)O)c(C)c(-c4ccc(OC)c(OC)c4O)c3N)ccc2C1=O	0.038 (active)
CC(NCCCc1cccc(C(F)(F)F)c1)c1cccc2ccccc12.Cl (centres undefined)	0.0467 (active)

SMILES	relative growth
Cc1cc(C2CCCCC2)n(O)c(=O)c1.NCCO	0.0534 (active)
COC(=O)[C@H](Cc1ccc(N=[N+]=[N-])cc1)N1CC2=C[C@@H](C3CC3)n3c(=O)n(C)c(=O)n3[C@H]2[C@@H]1[C@@H](O)Cc1ccccc1	0.989
Nc1nc(=O)c2ncn(COCCO)c2[nH]1	1
COc1ccc(Cc2nn[nH]n2)cc1	1
Cc1ccc(S(=O)(=O)Nc2ccc3c(c2)CC(=O)N([C@@H](C)CO)C[C@@H](C)[C@H](CN(C)CC2CC2)O3)cc1	1.02
COc1ccc(S(=O)(=O)N2C[C@H](O)COC[C@@H]3O[C@@H](CC(=O)NCCCN4CCOCC4)CC[C@H]32)cc1	0.999
CCOC(=O)c1ccc(N2NC(=O)/C(=C/c3ccc([N+](=O)[O-])o3)C2=O)cc1	0.984
Cc1ccc(S(=O)(=O)N[C@H]2CC[C@H](CCNC(=O)CN3CCOCC3)O[C@@H]2CO)cc1	1
NCC1CCN(Cc2ccccc2)CC1	1.02
COc1ccc(C#Cc2ccc3c(c2)O[C@@H](CN(C)C(=O)CN2CCOCC2)[C@@H](C)CN([C@H](C)CO)S3(=O)=O)cc1	0.997
O=c1c(O[C@@H]2O[C@H](CO)[C@@H](O)[C@H](O)[C@@H]2O[C@H]2OC[C@](O)(CO)[C@H]2O)c(-c2ccc(O)c(O)c2)oc2cc(O)cc(O)c12	1.02
C[C@@H]1CN([C@@H](C)CO)C(=O)Cc2cc(NC(=O)Nc3ccc(C(F)(F)F)cc3)ccc2O[C@@H]1CN(C)Cc1ccc(C(=O)Nc2ccccc2N)cc1	1
NC(=O)N/N=C/c1ccc([N+](=O)[O-])o1	0.0425 (active)
CN1CCN(CC(=O)N2c3ccccc3C(=O)Nc3cccnc32)CC1.Cl.Cl	1.08
COc1ccc(C(=O)Nc2ccc3c(c2)C(=O)N(C)[C@@H]2CC[C@H](CC(=O)NCC4CC4)O[C@@H]2CO3)cc1	0.982
O=C(NCCCN1CCOCC1)[C@H]1N[C@H]2c3ccc(C4=CCCCC4)c(=O)n3C[C@H]2[C@@H]1CO	0.98
C[C@@H]1CCCCO[C@H](CN(C)C(=O)Nc2ccc(F)cc2)[C@@H](C)CN([C@H](C)CO)C(=O)c2cc(NC(=O)c3ccccc3)ccc2O1	1.04
O=C(C[C@@H]1CC[C@H](NC(=O)c2cnccn2)[C@@H](CO)O1)NCc1ccccc1F	0.993
CC(C)(C)OC(=O)N1CCC(N)CC1	0.98
CC(=O)OCC1=C(C(=O)[O-])N2C(=O)C(NC(=O)CSc3ccncc3)C2SC1.[Na+] (centres undefined)	0.797
C[C@H](CO)N1C[C@H](C)[C@H](CN(C)CC2CC2)Oc2ccc(NS(=O)(=O)c3cn(C)cn3)cc2CC1=O	0.99
COc1cc(O)cc(OC)c1OC	1.1
